For part of these data: Potency and affinity values are given separately. Some of the results follow. Activity calls are given as the source filed them.
Experiments:
[1] = target: Inward rectifier potassium channel 2 (Mus musculus) (UniProt P35561); assay: inhibition of Kir2.1 inward rectifier potassium flux – cell-based, FluxOR thallium flux, duplicate, confirmation (AID 2032;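 active = Primary-screen hit whose thallium flux fell at least 3 control SD below untreated wells in both duplicates, with normal baseline fluorescence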); details: Kir2.1-expressing cells, FluxOR thallium flux fluorescence, at 10 µM; active compounds read low
Inward rectifier potassium channel 2 (Mus musculus), sequence (P35561 whole entry, looked up): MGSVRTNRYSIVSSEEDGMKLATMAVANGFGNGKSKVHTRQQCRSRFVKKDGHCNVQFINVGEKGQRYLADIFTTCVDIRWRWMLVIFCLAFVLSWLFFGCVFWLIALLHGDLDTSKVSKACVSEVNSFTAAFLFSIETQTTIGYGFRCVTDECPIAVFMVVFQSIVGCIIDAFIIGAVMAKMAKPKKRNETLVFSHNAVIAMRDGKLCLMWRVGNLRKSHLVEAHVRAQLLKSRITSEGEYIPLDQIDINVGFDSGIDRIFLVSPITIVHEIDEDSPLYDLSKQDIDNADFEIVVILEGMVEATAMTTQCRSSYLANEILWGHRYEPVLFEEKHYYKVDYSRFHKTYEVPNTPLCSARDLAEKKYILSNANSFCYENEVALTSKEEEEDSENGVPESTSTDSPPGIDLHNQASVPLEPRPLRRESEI

[2] = parental HEK293 cell activity, no Kir2.1 – FluxOR thallium flux, duplicate, single concentration, counter-screen for Kir2.1 inhibitor project, confirmation (AID 2105); details: parental HEK293 cells, FluxOR thallium flux fluorescence, at 10 µM; 0% = unstimulated blank wells;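 as to FluxOR signal as % of negative control (100 = no effect): percent is based on the flux ratio of peak minus minimum fluorescence over baseline F0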
[3] = parental CHO-K1 cell activation, no KCNQ2 – FluxOR thallium flux, duplicate, counter-screen for KCNQ2 potentiator project, confirmation (AID 2282;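 active = signal rise of at least 3 SD above the untreated control mean, in both duplicate wells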;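 also: counter screen of KCNQ2 potentiator hits so any rise reflects channel-independent effects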); details: parental CHO-K1 cells, FluxOR thallium flux fluorescence; at 10 µM; active compounds read high; zero = vehicle mean+3SD, 100% = vehicle-minus-blank window
[4] = target: Potassium voltage-gated channel subfamily KQT member 1 (Homo sapiens) (UniProt P51787); assay: KCNQ1 activation in stable CHO cells – cell-based, FluxOR thallium flux, selectivity assay for KCNQ2 potentiator project, confirmation (AID 2283;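 active = fluorescence ratio rise of at least 3 SD of vehicle wells above their mean, in both replicate wells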;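 also: 0% = vehicle mean plus 3 SD and 100% = vehicle minus unstimulated blank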); details: FluxOR thallium flux fluorescence, at 10 µM, active compounds read high, beyond 3SD, as % of vehicle-control signal
Potassium voltage-gated channel subfamily KQT member 1 (Homo sapiens), sequence (P51787 whole entry, looked up): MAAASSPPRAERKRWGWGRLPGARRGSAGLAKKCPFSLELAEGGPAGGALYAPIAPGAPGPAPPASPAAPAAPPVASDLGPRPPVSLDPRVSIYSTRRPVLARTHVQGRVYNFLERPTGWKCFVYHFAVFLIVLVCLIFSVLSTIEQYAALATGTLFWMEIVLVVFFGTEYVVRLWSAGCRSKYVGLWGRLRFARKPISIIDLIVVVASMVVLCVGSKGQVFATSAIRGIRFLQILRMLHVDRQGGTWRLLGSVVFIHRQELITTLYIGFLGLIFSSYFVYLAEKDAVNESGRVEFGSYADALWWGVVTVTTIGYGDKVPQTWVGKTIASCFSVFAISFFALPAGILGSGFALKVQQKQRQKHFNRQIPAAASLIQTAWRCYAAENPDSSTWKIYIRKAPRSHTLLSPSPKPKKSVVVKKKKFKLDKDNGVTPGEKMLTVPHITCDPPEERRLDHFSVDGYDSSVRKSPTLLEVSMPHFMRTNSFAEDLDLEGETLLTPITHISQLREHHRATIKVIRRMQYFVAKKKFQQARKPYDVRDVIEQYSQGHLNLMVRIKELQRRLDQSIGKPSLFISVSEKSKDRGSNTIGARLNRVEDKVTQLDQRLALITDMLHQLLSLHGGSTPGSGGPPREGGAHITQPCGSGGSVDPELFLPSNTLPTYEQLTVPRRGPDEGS

[5] = target: Potassium voltage-gated channel subfamily KQT member 2 (Rattus norvegicus) (UniProt O88943); assay: KCNQ2 potassium channel activity enhancers – cell-based, CHO, FluxOR thallium flux, duplicate, confirmation (AID 2287;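 active = fluorescence ratio rising 3 SD or more over the vehicle control mean in both replicates, plus primary screen hit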;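 also: peak minus minimum thallium fluorescence divided by baseline after K/Tl stimulus; 0% = vehicle mean plus 3 SD and 100% = vehicle minus unstimulated blank difference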); details: CHO-KCNQ2 cells, FluxOR thallium flux fluorescence; at 10 µM; active compounds read high
[6] = target: Inward rectifier potassium channel 2 (Mus musculus) (UniProt P35561); assay: PubChem AID 2345; details: HEK293 Kir2.1, FluxOR thallium flux fluorescence; at 10 µM; active compounds read high;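 also: 0% = vehicle mean plus 3 SD and 100% = vehicle minus no-stimulus blank window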
[7] = target: Potassium voltage-gated channel subfamily KQT member 2 (Rattus norvegicus) (UniProt O88943); assay: W236L mutant KCNQ2 current enhancers – cell-based, rat KCNQ2 W236L, CHO, automated patch clamp, mechanism study for KCNQ2 potentiator project (AID 2558;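 active = current increase at least 3 SD of the untreated controls above them in both duplicate recordings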); details: at 25 µM
[8] = target: Potassium voltage-gated channel subfamily KQT member 1 (Homo sapiens) (UniProt P51787); assay: blockers of human KCNQ1 channel – cell-based, Tl flux, duplicate, confirmation (AID 588353;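 active = primary screen active, with duplicate mean exceeding buffer control mean plus 3 SD of buffer wells, cut at about 28% in these data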;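 also: 0% = buffer control ratio and 100% = XE991 inhibitor control ratio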); details: KCNQ1 cell line, FluxOR thallium flux fluorescence; at 10 µM; active compounds read high
[9] = nonspecific activity in CHO-K1 cells without KCNQ1 – parental CHO cells, Tl flux, counter-screen for KCNQ1 inhibitor project (AID 588366;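 active = mean of duplicate thallium-flux fluorescence ratios in parental host cells more than 5 SD below the buffer control mean, cut at about 0.38 in these data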;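 also: ratio is peak minus minimum fluorescence divided by baseline fluorescence; actives read low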); details: parental CHO-K1, FluxOR thallium flux fluorescence ratio; at 10 µM; active compounds read low; zero means no signal rise above baseline
[10] = target: Potassium voltage-gated channel subfamily KQT member 2 (Rattus norvegicus) (UniProt O88943); assay: block of rat KCNQ2 potassium channel – cell-based, selectivity assay for KCNQ1 inhibitor project (AID 651746;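 active = mean percent inhibition of the KCNQ2 thallium signal more than 5 SD above the buffer-only control wells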;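 also: 0% = buffer control wells and 100% = XE-991 inhibitor control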); details: KCNQ2 cells, FluxOR thallium flux fluorescence, at 10 µM; active compounds read high
[11] = nonspecific flux increase, KCNQ1-free cells – parental CHO cells, counter-screen for KCNQ1 potentiator project (AID 493006;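 active = duplicate-averaged activation above buffer control mean plus 5 SD of those controls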;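 also: fluorescence ratio of max minus min over baseline after K+ and Tl+ depolarization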); details: parental CHO-K1 cells, FluxOR thallium flux, at 10 µM; active compounds read high
[12] = target: Potassium voltage-gated channel subfamily KQT member 1 (Homo sapiens) (UniProt P51787); assay: enhancement of KCNQ1 channel thallium flux – FluxOR thallium flux, CHO cells, duplicates, confirmation (AID 493007;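 active = potentiation averaged over duplicate wells exceeding buffer-only control mean by more than 3 SD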;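 also: 0% = buffer-only wells and 100% = R-L3 activator control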); details: KCNQ1 cell line, FluxOR thallium flux fluorescence, at 10 µM; active compounds read high, % of reference activator effect, buffer zero
[13] = target: Potassium voltage-gated channel subfamily KQT member 2 (Rattus norvegicus) (UniProt O88943); assay: KCNQ2 thallium flux enhancement – KCNQ2-CHO-K1 cells, selectivity assay for KCNQ1 potentiator project (AID 493009;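 active = mean duplicate potentiation above the buffer control mean plus 5 SD of buffer wells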;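 also: assay conditions were tuned for KCNQ1 rather than KCNQ2 modulators; signal is max minus min fluorescence divided by baseline after thallium stimulus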); details: FluxOR thallium flux fluorescence, at 10 µM; active compounds read high, scaled: buffer 0, activator control 100
[14] = target: Potassium voltage-gated channel subfamily KQT member 1 (Homo sapiens) (UniProt P51787); assay: KCNQ1 activators by electrophysiology – IonWorks patch clamp, KCNQ1-CHO cells, orthogonal assay for KCNQ1 potentiator project, confirmation (AID 493184;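 active = current rise at least 3 SD above the untreated control mean in each of two repeat wells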); details: automated patch clamp current, at 10 µM; active compounds read high
[15] = tested on: TRPC4 beta (transient receptor potential cation channel C4), mouse; assay: TRPC4 cation channel opening, retest – cell-based, Fluo4 calcium, HEK293 TRPC4beta/mu-opioid, duplicates, 10 µM, confirmation (AID 2426;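 active = fluorescence ratio normalized to control raised more than 50% in primary screen plus both repeat runs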); details: Fluo4 calcium fluorescence, at 10 µM; active compounds read high
[16] = tested on: transient receptor potential cation channel C4 beta (TRPC4), mouse; assay: TRPC4 cation channel opening, second retest – cell-based, second round, Fluo4, HEK293 TRPC4beta/mu-opioid, 1 µM, confirmation (AID 2461;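 active = primary screen active and over 50% activation in each of two duplicate runs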); details: Fluo4 calcium fluorescence, at 1 µM; active compounds read high
[17] = tested on: TRPC4 (transient receptor potential cation channel C4 beta), mouse; assay: potentiation of DAMGO EC20 TRPC4 response – cell-based, second round, Fluo-4, HEK293 TRPC4beta/mu-opioid, 1 µM, confirmation (AID 2554;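 active = primary screen hit whose fluorescence ratio, in both repeats, exceeds the weak agonist control mean by 3 SD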); details: DAMGO EC20, Fluo-4 calcium flux, at 1 µM; active compounds read high
[18] = tested on: TRPC4 beta (transient receptor potential cation channel C4), mouse; assay: potentiation of DAMGO EC20 TRPC4 response – cell-based, Fluo-4, HEK293 TRPC4beta/mu-opioid, confirmation (AID 2555;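 active = primary screen hit whose calcium fluorescence ratio, in both repeats, exceeds the weak agonist control mean by 3 SD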); details: DAMGO EC20, Fluo-4 calcium flux, at 10 µM; active compounds read high
[19] = target: Short transient receptor potential channel 4 (Mus musculus) (UniProt Q9QUQ5); assay: blockers of DAMGO-evoked TRPC4 calcium flux – cell-based, Fluo4, HEK293 TRPC4beta/mu-opioid, confirmation (AID 2636;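 active = calcium signal cut by more than 3 SD below the full-agonist control yet still positive, in both repeats and the earlier primary screen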); details: at 10 µM; active compounds read high
Short transient receptor potential channel 4 (Mus musculus), sequence (Q9QUQ5 whole entry, looked up): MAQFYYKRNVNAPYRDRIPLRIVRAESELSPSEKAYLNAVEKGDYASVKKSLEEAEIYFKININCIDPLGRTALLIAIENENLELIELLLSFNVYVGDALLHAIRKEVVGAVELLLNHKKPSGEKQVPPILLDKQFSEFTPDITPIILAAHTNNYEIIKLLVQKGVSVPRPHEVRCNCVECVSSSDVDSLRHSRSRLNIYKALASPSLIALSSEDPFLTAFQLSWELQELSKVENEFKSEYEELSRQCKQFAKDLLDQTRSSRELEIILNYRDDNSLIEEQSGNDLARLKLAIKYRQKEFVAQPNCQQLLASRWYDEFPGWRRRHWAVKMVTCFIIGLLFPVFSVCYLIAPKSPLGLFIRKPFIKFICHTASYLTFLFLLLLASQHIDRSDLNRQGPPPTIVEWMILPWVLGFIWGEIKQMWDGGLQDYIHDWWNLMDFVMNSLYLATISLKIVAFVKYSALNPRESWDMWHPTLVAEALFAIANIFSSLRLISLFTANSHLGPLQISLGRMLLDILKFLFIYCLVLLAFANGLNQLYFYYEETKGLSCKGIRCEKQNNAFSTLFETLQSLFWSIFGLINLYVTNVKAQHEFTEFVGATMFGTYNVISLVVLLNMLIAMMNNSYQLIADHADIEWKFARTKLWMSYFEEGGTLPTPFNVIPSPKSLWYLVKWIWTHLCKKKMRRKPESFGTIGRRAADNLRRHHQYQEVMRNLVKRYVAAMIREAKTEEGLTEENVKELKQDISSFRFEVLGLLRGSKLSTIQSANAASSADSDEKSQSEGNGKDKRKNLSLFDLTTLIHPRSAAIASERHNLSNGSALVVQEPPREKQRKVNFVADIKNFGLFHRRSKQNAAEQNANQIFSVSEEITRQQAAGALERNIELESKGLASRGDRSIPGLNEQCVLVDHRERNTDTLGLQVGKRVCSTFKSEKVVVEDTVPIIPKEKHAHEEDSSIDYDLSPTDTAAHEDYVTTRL

[20] = target: Short transient receptor potential channel 4 (Mus musculus) (UniProt Q9QUQ5); assay: blockers of DAMGO-evoked TRPC4 calcium flux – cell-based, second round, Fluo4, HEK293 TRPC4beta/mu-opioid, 1 µM, confirmation (AID 2637;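 active = calcium signal ratio cut to more than 3 SD under the fully stimulated control mean yet still positive, in both repeats and the primary screen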;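 as to inhibition: percent of integrated ratio relative to wells lacking test compound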); details: at 1 µM; active compounds read high
[21] = target: Short transient receptor potential channel 4 (Mus musculus) (UniProt Q9QUQ5); assay: calcium entry via TRPC4 opening agents – cell-based, HEK293 TRPC4/mu-opioid, Fluo-4 calcium, dose response (AID 434937;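 active = primary screen activator hit with a dose response curve and TRPC4 channel activation at any tested dose; inactive = no activation, no dose response, or not a primary hit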)
[22] = target: Short transient receptor potential channel 4 (Mus musculus) (UniProt Q9QUQ5); assay: potentiation of DAMGO-evoked TRPC4 calcium signal – cell-based, HEK293 TRPC4/mu-opioid, Fluo-4 calcium, EC20 DAMGO, dose response (AID 434941;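 active = earlier screen potentiator hit that boosts the TRPC4 ion channel at some dose, with a dose response; inactive = no potentiation, no dose response, or not a prior hit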;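 also: calcium entry triggered by an EC20 dose of DAMGO at the co-expressed mu-opioid receptor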)
[23] = target: Short transient receptor potential channel 4 (Mus musculus) (UniProt Q9QUQ5); assay: block of DAMGO-driven TRPC4 calcium entry – cell-based, HEK293 TRPC4/mu-opioid, Fluo-4 calcium, dose response (AID 434942;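 active = primary screen inhibitor hit that blocks the TRPC4 channel at some tested dose, yielding a dose curve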)
[24] = target: Short transient receptor potential channel 6 (Mus musculus) (UniProt Q61143); assay: TRPC6 blockade by TRPC4 inhibitor hits – cell-based, HEK293, membrane potential dye, duplicate, selectivity assay for TRPC4 inhibitor project, confirmation (AID 434948;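 active = active in primary screen and both duplicates, each dropping signal beyond three positive-control SD with fluorescence still positive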); details: HEK293 TRPC6, membrane potential dye fluorescence, at 10 µM, stimulated with maximal-effect acetylcholine; active compounds read high
Short transient receptor potential channel 6 (Mus musculus), sequence (Q61143 whole entry, looked up): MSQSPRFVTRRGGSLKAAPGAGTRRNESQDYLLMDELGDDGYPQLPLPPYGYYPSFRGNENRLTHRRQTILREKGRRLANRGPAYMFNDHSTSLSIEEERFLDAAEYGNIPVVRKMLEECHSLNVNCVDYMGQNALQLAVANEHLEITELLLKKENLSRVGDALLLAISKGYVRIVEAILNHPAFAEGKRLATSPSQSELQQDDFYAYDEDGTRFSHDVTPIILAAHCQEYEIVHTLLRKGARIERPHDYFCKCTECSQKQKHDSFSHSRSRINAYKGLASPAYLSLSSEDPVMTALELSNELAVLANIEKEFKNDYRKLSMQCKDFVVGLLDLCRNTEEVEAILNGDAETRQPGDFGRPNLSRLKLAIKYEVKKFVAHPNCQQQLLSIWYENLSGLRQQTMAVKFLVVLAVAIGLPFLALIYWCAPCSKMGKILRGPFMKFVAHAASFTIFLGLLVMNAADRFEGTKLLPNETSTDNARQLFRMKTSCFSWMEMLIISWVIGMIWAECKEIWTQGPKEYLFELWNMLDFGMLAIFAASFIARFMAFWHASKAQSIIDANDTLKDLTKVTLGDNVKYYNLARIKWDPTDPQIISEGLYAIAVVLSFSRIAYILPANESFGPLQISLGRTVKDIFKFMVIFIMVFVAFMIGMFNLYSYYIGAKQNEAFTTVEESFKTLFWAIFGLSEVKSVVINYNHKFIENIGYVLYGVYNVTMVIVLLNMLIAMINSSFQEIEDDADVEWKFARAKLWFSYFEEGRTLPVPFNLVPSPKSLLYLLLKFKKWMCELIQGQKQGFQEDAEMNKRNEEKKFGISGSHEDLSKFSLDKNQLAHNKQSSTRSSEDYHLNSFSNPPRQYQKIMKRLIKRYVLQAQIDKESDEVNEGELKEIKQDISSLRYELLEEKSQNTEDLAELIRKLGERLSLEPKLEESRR

[25] = target: Short transient receptor potential channel 6 (Mus musculus) (UniProt Q61143); assay: TRPC6 opening by TRPC4 activator hits – cell-based, HEK293, membrane potential dye, duplicate, selectivity assay for TRPC4 activator project, confirmation (AID 434950;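 active = membrane potential signal rise above negative control mean plus 3 SD in both duplicates, also active in the earlier TRPC4 screen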); details: HEK293 TRPC6, membrane potential fluorescence, at 10 µM; activation: active compounds read high; outcome: activation
[26] = target: Short transient receptor potential channel 6 (Mus musculus) (UniProt Q61143); assay: positive modulators of mouse TRPC6 channel – HEK293 cells, membrane potential dye, duplicate, selectivity assay for TRPC4 potentiator project, confirmation (AID 434952;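 active = compound raising the membrane signal above positive-control mean plus 3 SD in both repeats, and a primary screen hit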); details: HEK293 TRPC6, membrane potential dye fluorescence, at 10 µM, maximal acetylcholine added after compound; active compounds read high
[27] = target: Short transient receptor potential channel 4 (Mus musculus) (UniProt Q9QUQ5); assay: calcium flux activators in TRPC4/5HT1a cells, counter-screen for TRPC4 activator project, cell-based, second counter screen, HEK293 TRPC4/5HT1a, Fluo-4 (AID 434977;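 active = calcium signal rise above buffer-control mean plus 5 SD in both duplicates, and also a hit in the primary screen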); details: Fluo-4 calcium flux, at 10 µM; active compounds read high
[28] = serotonin-gated TRPC4 signal block – cell-based, second counter screen, HEK293 TRPC4/5HT1a, Fluo-4, counter-screen for TRPC4 inhibitor project, confirmation (AID 434978;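 active = primary screen active whose calcium signal fell more than 3 SD beyond the full-serotonin control mean in both duplicate plates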;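 also: serotonin given first at submaximal then at maximal dose after compound preincubation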); details: Fluo-4 calcium flux, at 10 µM, serotonin added to trigger calcium flux; active compounds read high
[29] = tested on: TRPC4 (mouse), co-expressed with 5HT1a in HEK293; assay: enhancement of serotonin-evoked TRPC4 response – cell-based, second counter screen, HEK293 TRPC4/5HT1a, Fluo-4, counter-screen for TRPC4 potentiator project, confirmation (AID 434979;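 active = signal rise over 3 SD above mean of control wells given weak agonist, in both repeats and first screen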); details: Fluo-4 calcium flux, at 10 µM, serotonin added at its EC20 dose; active compounds read high
[30] = nonspecific calcium rise without TRPC4 – cell-based, HEK293 mu-opioid receptor line, counter-screen for TRPC4 activator project, confirmation (AID 449723;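 active = hit in primary screen, with calcium signal over 5 SD above buffer well mean in both duplicates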;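 also: counter screen cells carry the mu-opioid receptor alone and lack TRPC4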); details: HEK293 mu-opioid cells, Fluo-4 calcium fluorescence, at 10 µM; active compounds read high
[31] = nonspecific potentiation of DAMGO calcium response – cell-based, HEK293 mu-opioid receptor line, counter-screen for TRPC4 allosteric potentiator project, confirmation (AID 449724;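 active = calcium signal rise more than 3 SD above the low-dose agonist control mean, in both duplicate plates and the primary screen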); details: HEK293 mu-opioid receptor cells, Fluo-4 calcium flux, at 10 µM, compound added before EC20 DAMGO stimulus; active compounds read high

C/C(=N\NC(=O)c1ccoc1C)c1ccccc1O
inactive: outcome [1] | outcome [2] | activation over 3SD threshold [4] -7.3% | activity over 3SD threshold [6] -16.7% | outcome [7]
active: activity increase over 3SD of controls [3] 53.8% | potentiation, less the hit threshold [5] 52.9%

CC(=O)N(C1=C(Cl)C(=O)c2ccccc2C1=O)c1ccc(C(=O)O)cc1
inactive: outcome [1] | outcome [2]
active: inhibition [8] 158% | fluorescence ratio (Tl flux) [9] 0.205 | inhibition [10] 124%

CCOC(=O)c1sc(=S)n2c1[nH]c(=O)c1ccc(C(=O)OC)cc12
inactive: outcome [1] | activity increase over 3SD of controls [3] -16.8% | activity over 3SD threshold [6] -43.9% | outcome [7] | outcome [14]
active: FluxOR signal as % of negative control (100 = no effect) [2] 174% | activation over 3SD threshold [4] 4.8% | potentiation, less the hit threshold [5] 26.7% | activation [11] 383% | potentiation [12] 108% | potentiation [13] 351%

COc1ccccc1OCC(=O)Nc1ccc(Cl)cc1
active: inhibition [19] 52% | inhibition [20] 41%
inactive: outcome [15] | outcome [16] | outcome [17] | outcome [18] | outcome [21] | outcome [22] | outcome [23] | outcome [24] | outcome [25] | outcome [26] | outcome [27] | outcome [28] | outcome [29] | outcome [30] | outcome [31]

OCCNCc1cc(Br)ccc1OCc1ccccc1
inactive: outcome [15] | outcome [16] | outcome [17] | outcome [18] | outcome [19] | outcome [20] | outcome [21] | outcome [22] | outcome [23] | outcome [24] | outcome [25] | outcome [26] | outcome [27] | outcome [28] | outcome [29] | outcome [30] | outcome [31]

— PubChem BioAssay
